Reference: PubChem BioAssay (EPA / NIEHS)
Results filed as inconclusive are left out. Active and inactive are the calls of the source. How the source made its calls, unless noted: active means hit-call score of the fitted dose curve at least 0.9, where 1 is the maximum; inconclusive means response in the unintended direction; inactive means score below 0.9.

Key:
[1] = biological target: X-box-binding protein 1 (Homo sapiens) (UniProt P17861); experiment: ATG_Xbp1_CIS: Attagene CIS-FACTORIAL HepG2 Assay for human X-box Binding Protein 1 (XBP1) (AID 2282972; active means hit-call score of the fitted dose curve at least 0.9, where 1 is the maximum; inactive means score below 0.9); conditions: HepG2 XBP1 cis-element reporter, Attagene multiplex; actives raise or lower the signal
X-box-binding protein 1 (Homo sapiens), sequence (P17861 whole entry, looked up): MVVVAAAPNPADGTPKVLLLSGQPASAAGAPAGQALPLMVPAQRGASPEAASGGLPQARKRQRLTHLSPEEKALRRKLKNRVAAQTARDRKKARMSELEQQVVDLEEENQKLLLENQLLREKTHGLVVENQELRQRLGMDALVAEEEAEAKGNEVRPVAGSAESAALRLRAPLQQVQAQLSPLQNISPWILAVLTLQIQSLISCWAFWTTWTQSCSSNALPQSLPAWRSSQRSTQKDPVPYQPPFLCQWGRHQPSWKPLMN
How it was run: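 Multiplexed cis-reporter readout in transfected HepG2 liver cells. Exposure lasted 24 hours. Activity in either direction was fitted against DMSO as negative control and baseline.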

[2] = ATG_M_19_TRANS: Attagene TRANS-FACTORIAL HepG2 Assay for M19 Transcription Factor (Internal Marker) (AID 2282974); conditions: HepG2 Attagene TRANS-FACTORIAL M19 internal marker reporter
How it was run: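 Background-control readout: after 24 h chemical exposure of transfected HepG2 carrying GAL4-driven reporter units, RNA was reverse-transcribed, amplified, fluorescently labeled and sized by capillary electrophoresis; gain-of-signal fit against DMSO.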

[3] = ATG_GAL4_TRANS: Attagene TRANS-FACTORIAL HepG2 Assay for GAL4 (Internal Marker) (AID 2282976); conditions: HepG2 Attagene TRANS GAL4 internal marker reporter
How it was run: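 First, HepG2 cells were transfected with reporter units under GAL4-UAS control. Next, they were treated with chemical for 24 h. Finally, RNA was reverse-transcribed, PCR-amplified, FAM-labelled and resolved by capillary electrophoresis, with induction scored against DMSO.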

[4] = biological target: Estrogen-related receptor gamma (Homo sapiens) (UniProt P62508); experiment: ATG_ERRg_TRANS: Attagene TRANS-FACTORIAL HepG2 Assay for human Estrogen-Related Receptor gamma (ERRg) (AID 2282977); conditions: HepG2 Attagene TRANS reporter, ERRg transactivation;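 further: hits increase reporter signal over DMSO so potencies reflect activators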
How it was run: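 Readout: fluorescent reporter-mRNA fragments resolved by capillary electrophoresis after RT-PCR and HpaI cut. Cells: transiently transfected HepG2 carrying GAL4-UAS reporters driven by exogenous NR-Gal4 chimeras, dosed 24 h. Activity fitted upward relative to DMSO baseline.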

[5] = biological target: Oxysterols receptor LXR-alpha (Homo sapiens) (UniProt Q13133); experiment: ATG_LXRa_TRANS: Attagene TRANS-FACTORIAL HepG2 Assay for human Liver X Receptor alpha (LXRa) (AID 2282980); conditions: HepG2 Attagene TRANS reporter, LXRa transactivation
Oxysterols receptor LXR-alpha (Homo sapiens), sequence (Q13133 whole entry, looked up, the tested form may be a part): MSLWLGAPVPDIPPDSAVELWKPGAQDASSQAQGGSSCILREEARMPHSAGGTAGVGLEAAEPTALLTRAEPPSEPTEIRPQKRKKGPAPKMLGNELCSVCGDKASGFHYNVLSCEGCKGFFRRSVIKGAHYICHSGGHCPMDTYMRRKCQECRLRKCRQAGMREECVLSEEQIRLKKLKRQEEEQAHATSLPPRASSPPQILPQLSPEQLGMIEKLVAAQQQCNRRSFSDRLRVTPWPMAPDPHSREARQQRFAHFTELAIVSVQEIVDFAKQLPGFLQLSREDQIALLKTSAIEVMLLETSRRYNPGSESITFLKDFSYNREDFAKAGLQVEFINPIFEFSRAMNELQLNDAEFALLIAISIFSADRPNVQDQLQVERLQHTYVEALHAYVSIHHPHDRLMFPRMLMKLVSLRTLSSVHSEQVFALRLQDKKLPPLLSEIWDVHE
How it was run: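 Transfect HepG2 with GAL4-UAS multiplex reporter constructs (TRANS format, chimeric receptor-GAL4); treat 24 h; extract RNA, reverse-transcribe, PCR-amplify, FAM-label, HpaI-digest; resolve fragments by capillary electrophoresis. Upward response vs DMSO.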

[6] = biological target: Hepatocyte nuclear factor 4-alpha (Homo sapiens) (UniProt P41235); experiment: ATG_HNF4a_TRANS: Attagene TRANS-FACTORIAL HepG2 Assay for human Hepatocyte Nuclear Factor 4 alpha (HNF4a) (AID 2282982); conditions: HepG2 HNF4a transactivation reporter, mRNA readout
Hepatocyte nuclear factor 4-alpha (Homo sapiens), sequence (P41235 whole entry, looked up, the tested form may be a part): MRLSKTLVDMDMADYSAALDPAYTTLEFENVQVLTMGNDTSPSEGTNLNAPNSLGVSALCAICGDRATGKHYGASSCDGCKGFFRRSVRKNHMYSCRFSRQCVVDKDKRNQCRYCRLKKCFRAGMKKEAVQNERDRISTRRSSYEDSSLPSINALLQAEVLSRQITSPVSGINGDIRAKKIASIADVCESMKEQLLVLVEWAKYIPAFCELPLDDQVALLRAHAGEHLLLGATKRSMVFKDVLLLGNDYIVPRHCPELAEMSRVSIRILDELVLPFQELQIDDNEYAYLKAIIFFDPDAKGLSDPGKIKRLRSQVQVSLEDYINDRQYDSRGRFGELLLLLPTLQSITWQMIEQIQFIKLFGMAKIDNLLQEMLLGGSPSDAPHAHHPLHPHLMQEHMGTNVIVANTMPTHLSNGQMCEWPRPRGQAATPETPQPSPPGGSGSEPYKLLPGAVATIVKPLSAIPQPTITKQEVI
How it was run: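 Using HepG2 liver cells transfected with GAL4-UAS reporter units, chemical-induced mRNA increases were assessed after 24 hours. Fluorescent RT-PCR fragments were separated by capillary electrophoresis and compared with DMSO negative controls.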

[7] = biological target: Transcriptional activator Myb (Homo sapiens) (UniProt P10242); experiment: ATG_Myb_CIS: Attagene CIS-FACTORIAL HepG2 Assay for human Myeloblastosis (Myb) Proto-Oncogene Transcription Factor (AID 2282986; active means hit-call score of the fitted dose curve at least 0.9, where 1 is the maximum; inactive means score below 0.9); conditions: HepG2 Attagene CIS-FACTORIAL Myb reporter transcription; actives raise or lower the signal
Transcriptional activator Myb (Homo sapiens), sequence (P10242 whole entry, looked up): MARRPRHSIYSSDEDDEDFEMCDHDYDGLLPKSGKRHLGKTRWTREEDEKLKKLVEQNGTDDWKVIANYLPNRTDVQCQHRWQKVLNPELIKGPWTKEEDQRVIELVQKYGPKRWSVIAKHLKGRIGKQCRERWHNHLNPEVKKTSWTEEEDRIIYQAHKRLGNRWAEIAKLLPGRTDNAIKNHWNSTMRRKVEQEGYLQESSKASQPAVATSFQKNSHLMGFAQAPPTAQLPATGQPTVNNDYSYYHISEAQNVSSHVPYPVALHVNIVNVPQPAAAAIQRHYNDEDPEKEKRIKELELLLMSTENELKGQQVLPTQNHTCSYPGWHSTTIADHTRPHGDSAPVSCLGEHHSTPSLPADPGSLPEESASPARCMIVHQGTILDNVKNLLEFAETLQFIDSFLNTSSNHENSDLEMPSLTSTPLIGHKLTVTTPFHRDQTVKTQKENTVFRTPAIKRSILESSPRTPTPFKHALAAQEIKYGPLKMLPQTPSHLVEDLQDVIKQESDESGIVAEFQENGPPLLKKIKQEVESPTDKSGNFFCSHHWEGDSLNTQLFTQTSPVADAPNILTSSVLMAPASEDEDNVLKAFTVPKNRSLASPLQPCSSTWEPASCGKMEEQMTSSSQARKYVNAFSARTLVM
How it was run: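 Reporter mRNA is quantified by RT-PCR and capillary electrophoresis 24 h after dosing HepG2 cells transfected with cis-regulated reporter units, which track endogenous transcription factor activity. Gain and loss of signal are fitted versus DMSO baseline.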

[8] = biological target: Nuclear respiratory factor 1 (Homo sapiens) (UniProt Q16656); experiment: ATG_NRF1_CIS: Attagene CIS-FACTORIAL HepG2 Assay for human Nuclear Respiratory Factor 1 (NRF1) Orphan Gene (AID 2282987; active means hit-call score of the fitted dose curve at least 0.9, where 1 is the maximum; inactive means score below 0.9); conditions: HepG2 NRF1 cis-element reporter, Attagene multiplex; actives raise or lower the signal
Nuclear respiratory factor 1 (Homo sapiens), sequence (Q16656 whole entry, looked up): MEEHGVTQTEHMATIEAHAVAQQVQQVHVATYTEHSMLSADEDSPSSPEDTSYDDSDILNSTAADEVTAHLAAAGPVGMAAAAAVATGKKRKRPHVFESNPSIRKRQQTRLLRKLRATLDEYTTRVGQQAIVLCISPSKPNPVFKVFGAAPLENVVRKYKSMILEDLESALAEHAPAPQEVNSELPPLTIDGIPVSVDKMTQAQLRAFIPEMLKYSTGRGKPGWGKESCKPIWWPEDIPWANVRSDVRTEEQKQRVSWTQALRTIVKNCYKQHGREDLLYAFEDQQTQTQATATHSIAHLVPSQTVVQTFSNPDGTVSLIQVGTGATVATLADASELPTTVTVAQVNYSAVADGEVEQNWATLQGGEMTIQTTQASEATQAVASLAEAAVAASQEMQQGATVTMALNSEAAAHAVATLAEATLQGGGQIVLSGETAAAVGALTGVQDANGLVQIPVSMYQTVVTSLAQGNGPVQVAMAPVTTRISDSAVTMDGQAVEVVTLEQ
How it was run: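 Endogenous NRF1-driven reporter transcription in transfected HepG2 cells after 24 h treatment. Readout: RT-PCR products, 6-FAM labelled and resolved by capillary electrophoresis; changes fitted both directions relative to DMSO.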

[9] = ATG_NFI_CIS: Attagene CIS-FACTORIAL HepG2 Assay for human Nuclear Factor I (NFI) (AID 2282989; active means hit-call score of the fitted dose curve at least 0.9, where 1 is the maximum; inactive means score below 0.9); conditions: HepG2 cis-regulatory reporter, NFI response element transcription; actives raise or lower the signal
How it was run: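 Cells: human liver HepG2, transiently transfected with promoter-regulated reporter transcription units. Exposure 24 h. Detection: fluorescent RT-PCR products separated by capillary electrophoresis, normalised to DMSO negative control.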

[10] = biological target: Myc proto-oncogene protein (Homo sapiens) (UniProt P01106); experiment: ATG_Myc_CIS: Attagene CIS-FACTORIAL HepG2 Assay for human Myelocytomatosis (Myc) Proto-Oncogene Transcription Factor (AID 2282990; active means hit-call score of the fitted dose curve at least 0.9, where 1 is the maximum; inactive means score below 0.9); conditions: HepG2, Attagene cis-reporter transcription factor activity; actives raise or lower the signal
Myc proto-oncogene protein (Homo sapiens), sequence (P01106 whole entry, looked up): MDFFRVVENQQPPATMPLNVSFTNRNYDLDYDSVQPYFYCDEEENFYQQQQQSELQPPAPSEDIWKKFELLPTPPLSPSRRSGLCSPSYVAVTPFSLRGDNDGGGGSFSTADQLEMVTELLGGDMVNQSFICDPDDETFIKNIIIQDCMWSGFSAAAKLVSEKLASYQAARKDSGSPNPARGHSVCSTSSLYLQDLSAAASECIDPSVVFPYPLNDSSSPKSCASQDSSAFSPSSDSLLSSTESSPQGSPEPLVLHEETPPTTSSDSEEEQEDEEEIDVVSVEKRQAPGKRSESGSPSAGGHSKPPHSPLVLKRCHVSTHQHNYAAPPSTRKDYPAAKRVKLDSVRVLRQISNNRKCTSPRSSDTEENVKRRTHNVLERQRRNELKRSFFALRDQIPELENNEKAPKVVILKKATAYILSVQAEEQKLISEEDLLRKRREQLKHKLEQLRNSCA
How it was run: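 HepG2 cells transiently transfected with multiple cis-promoter-driven reporter transcription units, so endogenous TF activity is read. After 24 h compound exposure, reporter mRNA was quantified by RT-PCR, 6-FAM labelling, HpaI digestion and capillary electrophoresis; bidirectional fit versus DMSO.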

[11] = biological target: Glucocorticoid receptor (Homo sapiens) (UniProt P04150); experiment: ATG_GR_TRANS: Attagene TRANS-FACTORIAL HepG2 Assay for human Glucocorticoid Receptor (GR) (AID 2282978); conditions: HepG2 Attagene TRANS GR reporter, mRNA transcription;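 further: activators score as hits since higher reporter transcript over DMSO is fitted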
Glucocorticoid receptor (Homo sapiens), sequence (P04150 whole entry, looked up, the tested form may be a part): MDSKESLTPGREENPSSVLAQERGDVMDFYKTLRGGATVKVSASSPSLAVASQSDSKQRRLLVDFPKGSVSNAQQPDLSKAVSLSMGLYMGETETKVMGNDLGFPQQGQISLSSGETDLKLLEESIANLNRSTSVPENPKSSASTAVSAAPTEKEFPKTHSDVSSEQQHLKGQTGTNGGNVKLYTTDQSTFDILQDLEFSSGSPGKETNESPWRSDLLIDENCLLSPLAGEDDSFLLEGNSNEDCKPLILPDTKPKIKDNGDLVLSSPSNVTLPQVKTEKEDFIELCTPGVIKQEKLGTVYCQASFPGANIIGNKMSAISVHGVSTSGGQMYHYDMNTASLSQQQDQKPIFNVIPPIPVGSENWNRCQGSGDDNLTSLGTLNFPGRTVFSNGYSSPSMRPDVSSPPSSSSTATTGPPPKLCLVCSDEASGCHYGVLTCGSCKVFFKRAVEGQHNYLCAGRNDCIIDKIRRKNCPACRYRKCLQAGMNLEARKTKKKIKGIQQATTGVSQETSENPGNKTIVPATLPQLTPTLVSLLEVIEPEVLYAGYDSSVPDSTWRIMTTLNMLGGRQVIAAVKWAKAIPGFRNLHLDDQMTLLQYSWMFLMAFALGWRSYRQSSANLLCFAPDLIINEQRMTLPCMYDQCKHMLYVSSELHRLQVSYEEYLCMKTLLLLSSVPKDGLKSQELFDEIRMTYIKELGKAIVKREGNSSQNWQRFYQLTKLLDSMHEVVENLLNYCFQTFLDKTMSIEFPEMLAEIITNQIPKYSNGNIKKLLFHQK
How it was run: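 Readout is reporter transcript from a chimeric GR-Gal4 acting on GAL4-UAS in transfected human HepG2 liver cells after 24 h exposure, quantified by RT-PCR and capillary electrophoresis. Activation fitted upward against DMSO.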

[12] = biological target: Oxysterols receptor LXR-beta (Homo sapiens) (UniProt P55055); experiment: ATG_LXRb_TRANS: Attagene TRANS-FACTORIAL HepG2 Assay for human Liver X Receptor beta (LXRb) (AID 2282981); conditions: HepG2 Attagene TRANS GAL4-LXRb reporter, mRNA
How it was run: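 Liver-derived HepG2 cells transfected with Gal4-responsive reporters were dosed for 24 h. Activation was scored as rise in reporter mRNA, by RT-PCR and capillary electrophoresis, above DMSO baseline.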

[13] = ATG_M_06_TRANS: Attagene TRANS-FACTORIAL HepG2 Assay for M06 Transcription Factor (Internal Marker) (AID 2282983); conditions: HepG2 Attagene TRANS M06 internal marker reporter;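 further: reporter transcript level by RT-PCR then capillary electrophoresis fluorescence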
How it was run: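 Background control endpoint: reporter mRNA from transiently transfected HepG2 after 24 h dosing, detected by RT-PCR with capillary electrophoresis fluorescence. Analysed for gain versus DMSO.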

[14] = ATG_M_32_TRANS: Attagene TRANS-FACTORIAL HepG2 Assay for M32 Transcription Factor (Internal Marker) (AID 2282984); conditions: HepG2 Attagene TRANS M32 internal marker reporter;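 further: transcript level of a background control reporter unit measured by RT-PCR and capillary electrophoresis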
How it was run: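 Fluorescence-detected mRNA induction, HepG2 liver cells, 24 h after dosing. Multiple GAL4-UAS reporter units introduced by transient transfection; background-control endpoint analysed for gain of signal against DMSO.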

[15] = biological target: Bile acid receptor (Homo sapiens) (UniProt Q96RI1); experiment: ATG_FXR_TRANS: Attagene TRANS-FACTORIAL HepG2 Assay for Farnesoid X Receptor (FXR) (AID 2282979); conditions: HepG2 Attagene TRANS FXR-GAL4 reporter transcription;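 further: hits raise reporter mRNA above DMSO so AC50 marks FXR activation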
Bile acid receptor (Homo sapiens), sequence (Q96RI1 whole entry, looked up, the tested form may be a part): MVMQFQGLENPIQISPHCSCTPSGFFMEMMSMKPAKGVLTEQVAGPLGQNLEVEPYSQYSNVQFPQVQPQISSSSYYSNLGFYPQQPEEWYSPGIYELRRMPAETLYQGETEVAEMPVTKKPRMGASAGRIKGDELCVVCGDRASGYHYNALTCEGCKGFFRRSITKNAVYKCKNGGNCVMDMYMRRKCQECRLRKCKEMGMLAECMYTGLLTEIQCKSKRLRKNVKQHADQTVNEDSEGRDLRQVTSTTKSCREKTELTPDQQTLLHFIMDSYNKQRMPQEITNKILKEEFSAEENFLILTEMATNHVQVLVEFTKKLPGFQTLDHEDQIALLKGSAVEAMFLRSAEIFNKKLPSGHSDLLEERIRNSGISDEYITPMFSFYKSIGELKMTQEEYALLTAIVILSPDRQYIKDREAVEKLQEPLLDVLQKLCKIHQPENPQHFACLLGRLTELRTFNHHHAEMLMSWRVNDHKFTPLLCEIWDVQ
How it was run: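 Transient transfection of HepG2 with multiplexed GAL4-UAS reporter units; exogenous FXR-GAL4 chimera. Dose 24 h → TriZol RNA → oligo(dT) RT → PCR, 6-FAM primer extension, HpaI cut → CE. Gain vs DMSO.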

[16] = biological target: Nuclear receptor subfamily 4 group A member 2 (Homo sapiens) (UniProt P43354); experiment: ATG_NURR1_TRANS: Attagene TRANS-FACTORIAL HepG2 Assay for human Nuclear Receptor Related Protein 1 (NURR1) (AID 2282985); conditions: HepG2 Attagene TRANS reporter, mRNA readout
Nuclear receptor subfamily 4 group A member 2 (Homo sapiens), sequence (P43354 whole entry, looked up, the tested form may be a part): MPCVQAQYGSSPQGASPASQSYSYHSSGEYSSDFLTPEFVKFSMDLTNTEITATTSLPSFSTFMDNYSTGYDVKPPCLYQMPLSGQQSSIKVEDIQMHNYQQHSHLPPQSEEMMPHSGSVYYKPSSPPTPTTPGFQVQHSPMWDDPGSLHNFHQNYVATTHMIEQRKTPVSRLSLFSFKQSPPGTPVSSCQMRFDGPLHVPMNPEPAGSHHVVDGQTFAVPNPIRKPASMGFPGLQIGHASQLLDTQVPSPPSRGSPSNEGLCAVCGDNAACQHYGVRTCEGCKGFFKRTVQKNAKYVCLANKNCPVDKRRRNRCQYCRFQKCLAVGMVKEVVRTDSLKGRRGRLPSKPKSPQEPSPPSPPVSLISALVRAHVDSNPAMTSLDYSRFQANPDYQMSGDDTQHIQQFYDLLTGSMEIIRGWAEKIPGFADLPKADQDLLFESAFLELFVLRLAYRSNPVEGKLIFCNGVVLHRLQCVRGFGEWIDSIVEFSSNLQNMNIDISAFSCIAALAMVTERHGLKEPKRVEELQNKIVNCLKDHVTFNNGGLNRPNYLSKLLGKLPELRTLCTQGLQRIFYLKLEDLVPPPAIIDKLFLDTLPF
How it was run: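 Chimeric NR-Gal4 proteins were expressed in human HepG2 cells bearing GAL4-UAS reporter units, and induced reporter mRNA was quantified 24 h post-dosing by RT-PCR and capillary electrophoresis.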

Measured: outcome

Brc1ccc(Br)cc1
not listed: [11] | [12] | [13] | [14] | [15] | [16]
inactive: all other assays above

BrCCCCBr
not listed: [2] | [4] | [15] | [16]
inactive: all other assays above

CN(C)[C@@H]1C(=O)C(C(N)=O)=C(O)[C@@]2(O)C(=O)C3=C(O)c4c(O)ccc(Cl)c4[C@@](C)(O)[C@H]3C[C@@H]12
inactive: [1] | [15] | [13] | [14] | [16] | [7] | [8] | [9] | [10]

COc1nn(C(=O)NS(=O)(=O)c2ccccc2OC(F)(F)F)c(=O)n1C
not listed: [2] | [4] | [6] | [11] | [12] | [16]
inactive: all other assays above

CC(C)[N+](=O)[O-]
not listed: [4] | [5] | [8] | [12] | [16]
inactive: all other assays above

C=CCOC(N)=O
not listed: [2] | [4] | [5]
inactive: all other assays above
